ELG1 genotox: induces genotoxicity in HEK293T cells with luciferase-tagged ELG1. HEK293T ELG1-luciferase reporter, luminescence, 16 h. Potency, µM (highest dose often 46 µM), for the others: at the top dose activity change, positive = activation, actives largely listed as activators. 330,000 tested, 1.3% active. AID 504466; note: % of control where 0% means no effect; nearly all actives have a fitted effect of over 60% in size
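Quantitative HTS format in 1536-well plates. HEK293T ELG1-luciferase reporter cells receive test compound and are incubated 16 hr at 37 °C, 5% CO2; ONE-Glo added, 30 min room temperature, then luminescence read.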
NPC1 promoter act: NPC1 promoter activation; Huh7 NPC1 promoter luciferase reporter, 24 h; Potency, µM (top dose mostly 9.22 µM), without a hit: at the highest dose activation, hits mostly activators; 320,000 tested, 2.4% active; AID 485313; note: % of control where 0% means no effect; nearly all actives have a fitted effect of over 60% in size
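Stably transfected Huh7 (NPC1 promoter→luciferase), 1500 cells/well in Opti-MEM + 10% FBS, 2 h settle, then compound 24 h at 37 °C. Luminescence after 10 min with Amplite reagent.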
SMN2 splice enh: SMN2 splice variant enhancement; 210,000 tested, 2.8% active; HEK293 SMN2-luciferase splicing reporter, luminescence, 30-36 h; Potency, µM (titrated, usually from 46.1 µM), without a hit: top-dose activity change, positive = activation, most hits filed as activators; AID 1458; note: % of control where 0% means no effect; nearly all actives have a fitted effect of over 55% in size
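qHTS luciferase splicing reporter: luminescence rises when SMN2 exon 7 is included in transfected HEK293 cells. Compound exposure lasted 30-36 h at 37C, with 4.5 mM final sodium butyrate as control, followed by a ONE-Glo read.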
Rab9 promoter act: Rab9 promoter activation; Huh7 Rab9 promoter-luciferase reporter, luminescence, 24 h; Potency, µM (series often up to 9.22 µM), for the others: top-dose activation, negative = inhibition, hits mostly activators; 320,000 tested, 2.8% active; note: % of control where 0% means no effect; nearly all actives have a fitted effect of over 60% in size
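Stable Rab9-luc Huh7, 1500 cells/well, 2 h settle; cmpd in DMSO, 24 h, 37 °C/5% CO2; luciferase reagent 10 min RT; luminescence.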
Luc counter: blocks Kinase-Glo luciferase, a counter-screen artifact; 200,000 tested, 0.28% active; Kinase-Glo luciferase, ATP luminescence, 8 min; Potency, µM (series often up to 38.3 µM), for inactives: at the top dose activity change, negative = inhibition, hits mostly inhibitors; AID 1379; note: % is set by controls: 0 for no effect and ±100 for the full control effect; nearly all actives have a fitted effect of over 60% in size
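Recombinant Kinase-Glo luciferase, 10 uM ATP (linear range), luciferin; imidazole pH 7.2 / KCl / MgCl2 / Tween / BSA buffer; 8 min RT; luminescence.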
FLuc modulator: firefly luciferase modulation, counter-screen for miR-21 project. P08659. purified FLuc, Km substrates, luminescence inhibition. Potency, µM (titrated, usually from 57.5 µM), for the others: at the top dose activity change, negative = inhibition, usual class: inhibitors. 360,000 tested, 6.9% active;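 note: plate controls were vehicle for no effect and reference inhibitor for full effect; nearly all actives have a fitted effect of over 55% in size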
Target sequence (P08659 whole entry, looked up): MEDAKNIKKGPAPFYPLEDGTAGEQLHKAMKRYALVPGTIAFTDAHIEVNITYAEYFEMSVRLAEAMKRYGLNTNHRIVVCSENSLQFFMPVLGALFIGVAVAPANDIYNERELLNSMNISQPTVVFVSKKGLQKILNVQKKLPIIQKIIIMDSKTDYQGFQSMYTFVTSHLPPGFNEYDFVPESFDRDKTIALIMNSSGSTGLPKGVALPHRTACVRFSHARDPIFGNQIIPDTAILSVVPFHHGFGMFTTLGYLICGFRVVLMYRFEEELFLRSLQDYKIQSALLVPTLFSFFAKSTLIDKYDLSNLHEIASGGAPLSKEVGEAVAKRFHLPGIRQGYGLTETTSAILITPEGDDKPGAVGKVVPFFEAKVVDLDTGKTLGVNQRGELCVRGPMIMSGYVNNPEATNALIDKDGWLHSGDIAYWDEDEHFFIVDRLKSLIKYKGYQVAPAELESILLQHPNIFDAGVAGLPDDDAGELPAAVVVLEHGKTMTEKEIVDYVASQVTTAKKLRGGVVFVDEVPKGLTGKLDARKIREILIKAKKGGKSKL
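Biochemical qHTS of compounds, final roughly 60 µM downward over six points, against 10 nM purified firefly luciferase using Km concentrations of substrates (10 uM D-luciferin, 10 uM ATP) in Tris acetate pH 7.5 buffer; luminescence output.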
An asterisk follows results filed as active; ? = inconclusive; / = no result given; ! = not confirmed by another sample; [ ] = dose if it differs, or a comment. This is a sample that favours compounds with a hit; in the whole collection about 7.5% have one here. Calls come from the whole dose curve; as a rule, active = well fitted curve in the direction sought with a large enough effect; inconclusive = small, poorly fitted or top-dose-only effect, or another doubt; inactive = no such curve, though single readings can be large; an effect the other way counts as inactive or inconclusive. Potency is the fitted concentration of half-maximal effect.

SMILES | ELG1 genotox | NPC1 promoter act | SMN2 splice enh | Rab9 promoter act | Luc counter | FLuc modulator
O=C(Nc1cccc(NC(=O)c2ccc(-c3cccc(Br)c3)o2)c1)c1ccco1 | -12% | 6% | -29% | 1% | 0% | ?
CCOC(=O)NC(=S)Nc1ccc(OC)cc1 | 15% | 12% | 14% | 20% | 3% | -15%
c1ccc2c(-c3cn4ccccc4n3)c[nH]c2c1 | 14% | ? | 14µM* | 3.5µM* | -7% | 12µM*
C/C(=N/OCc1ccc(Br)cc1)c1ccccn1 | 4.6µM* | 4µM* | 14µM* | 2.5µM* | -9% | 3µM*
CCn1c(/C=C/c2ccccc2Cl)nc2ccccc2c1=O | 6% | 21% | / | 22% | / | 27µM*
Cc1cc(NC(=O)Cn2c(=O)oc3cc(S(=O)(=O)N4CCCC4)ccc32)ccc1Br | / | / | / | / | / | -19%
CC(C)(C)c1ccc(Cn2ccc(-c3ccc4c(c3)OCO4)n2)cc1 | 1% | 8% | 4% | 12% | -3% | 27µM*
O=C(O)c1ccc(N/N=C/c2ccc(-c3ccc(Cl)cc3Cl)o2)cc1 | ? | ? | / | 21% | / | 0.95µM*
CN(Cc1nc(-c2ccccc2)no1)C1CCOCC1 | ? | 2.5µM* | / | ? | / | 17µM*
COc1cc2ccccc2cc1C(=O)NNC(=O)c1ccccc1O | 16% | 2% | / | 7% | / | ?
Cc1ccnc(NC(=O)CCC(=O)N(CC(=O)NC(C)(C)C)c2ccc3c(c2)OCO3)c1 | -5% | -1% | / | -4% | / | -2%
CC(=O)n1cc(/C=N/NC(=O)c2ccccc2Cl)c2ccccc21 | 8% | 11% | / | 10% | / | 19µM*
Clc1ccc(-c2nnc(NC3=NCCCCC3)o2)cc1 | ? | 0.35µM* | ? | 0.32µM* | -26% | 0.43µM*
COc1cc(C(=O)Nc2cccc(-c3nc4ccccc4o3)c2C)cc(OC)c1OC | 4% | 0% | -3% | 8% | -5% | ?
COc1ccccc1C(=O)Nc1ccnn1C1CCN(Cc2ncc[nH]2)CC1 | 2%[9.26 µM] | -2% | / | 1% | / | 1%
COc1cccc(N2CCN(CC(=O)Nc3ccccc3C(=O)NCc3ccccc3)CC2)c1 | -1% | -1% | / | -8% | / | -1%
C(=N\NC1=Nc2cccc3cccc1c23)/c1cccnc1 | ? | 3.5µM* | 11µM* | 2.5µM* | -1% | 4.8µM*
Cc1ccc(Cl)c(NC(=O)CSc2n[nH]c(=O)n2C2CC2)c1Cl | 4% | 1% | / | -4% | / | -2%
Cc1cc(C(=O)N/N=C/c2c(C)[nH]c3ccccc23)n[nH]1 | -2% | 2% | / | -4% | / | ?
CC1CCc2c(sc(/N=C/c3ccco3)c2C(N)=O)C1 (stereo not given) | ? | ? | / | 28% | / | 5.4µM*
COc1ccccc1NC1=Nc2cccc3cccc1c23 | -1% | 2% | / | -1% | / | 19µM*
Cc1ccc(NC(=O)c2c(C)noc2C)cc1 | 3% | 0% | -18% | -2% | -2% | 3%
O=C1C=C(NCc2ccc3c(c2)OCO3)CC(c2ccccc2)C1 (stereo not given) | -3% | -3% | / | -9% | 1% | 3%
O=C(Nc1ccc(Cl)cc1)c1ccc2c(c1)OCO2 | ? | 0.4µM* | 4.5µM* | ? | -9% | 1.3µM*
O=C(CN1CCN(C(c2ccccc2)c2ccccc2)CC1)Nc1ccc(N2CCOCC2)cc1 | -2% | -1% | 13µM* | -5% | 0% | -2%
SMILES | ELG1 genotox | NPC1 promoter act | SMN2 splice enh | Rab9 promoter act | Luc counter | FLuc modulator
CC(=O)Nc1ccc2c(c1)nc(CCN1CCC(C)CC1)n2C | 3% | 2% | 3% | 10% | 0% | -1%
Cc1ccc(NC(=O)c2ccc(-c3ccccc3)s2)cc1 | / | / | 5% | / | / | -15%
COc1cc(NC(=S)N2CCCC(CO)C2)cc(OC)c1 (stereo not given) | 3% | -2% | 11% | 13% | 2% | ?
CCOc1ccc2nc(SCC(=O)NC3CC3)sc2c1 | -8% | ? | / | ? | / | 5%
CC(C)(C)C1CCc2onc(C(=O)Nc3cnn(Cc4ccc(F)cc4)c3)c2C1 (stereo not given) | 13% | -4% | 0% | -6% | 4% | 1%
CCn1cc(/C=C(\NC(=O)c2ccccc2F)C(=O)NCCCN2CCOCC2)c2ccccc21 | -1% | 1% | / | -4% | / | 5%
C/C(=N\Nc1nc2c(s1)CCCC2)c1ccccc1 | ? | ? | 11µM* | 3.5µM* | -5% | 1.1µM*
Cc1[nH]cnc1C(=O)N/N=C/c1c(Cl)cccc1Cl | 24% | ? | / | ? | / | 15µM*
CC(=O)c1cccc(NC(=S)NC(=O)c2cccc(Cl)c2)c1 | ? | ? | ? | 3.5µM* | -1% | 21µM*
Cc1ccc(SC(CC(=O)c2ccc(C)cc2)C(=O)O)cc1 (stereo not given) | -3% | 4% | 4% | -1% | -1% | -15%
COc1ccc([C@H]2[C@H](C(=O)C(C)(C)C)N3N=Cc4ccccc4C3C23C(=O)OC(C)(C)OC3=O)cc1 (stereo not given in full) | -1% | -1% | 14µM* | 1% | -1% | -9%
NC(=O)c1ccccc1N/C=C/C(=O)c1ccco1 | 5.2µM* | ? | 11µM* | 3.2µM* | -19% | 9.5µM*
CC(O)Cn1c(N2CCCC2)nc2c1c(=O)n(C)c(=O)n2C (stereo not given) | -10% | 2% | / | 3% | / | -2%
CCn1nc(NC(=O)c2ccncc2)c2cc3ccc(C)cc3nc21 | -2% | 4% | -13% | -2% | -1% | 15µM*
Nc1nc(CSc2ccccc2)nc(N2CCCCC2)n1 | ? | ? | 20µM* | ? | -1% | ?
CSc1ccccc1NC(=O)c1cc(CC(C)C)on1 | 21µM* | ? | ? | ? | -3% | ?
Cc1cccc(-c2cc(C(=O)N3CCCc4ccccc43)c3ccccc3n2)c1 | 1% | 0% | / | 2% | / | 12µM*
Cc1ccc(N=C(c2cccs2)N2CCOCC2)cc1 | ? | 6% | 18µM* | 24% | -1% | 4%
CC(C)C(=O)Nc1ccccc1OCc1cc(=O)n2ccccc2n1 | / | / | / | / | / | -8%
O=C(CNc1ccc2ccccc2c1)N/N=C/c1cc2ccccc2nc1Cl | -2% | 7% | -17% | -3% | 5% | 15µM*
Cc1ccc(Oc2ccc(NS(=O)(=O)c3cccc(C(=O)O)c3)cc2)cc1 | 1% | / | / | / | / | /
Cc1nn(C)c(C)c1CNC(=O)Nc1cccc(Cl)c1 | -1% | 21% | / | ? | 0% | ?

From PubChem BioAssay
